Results filed as inconclusive are left out. Where a call stands in place of a potency, no number is given. Values without a mark were called inactive. Calls of active or inactive are those of the source. Calls come from the whole dose curve; as a rule, active = well fitted curve in the direction sought with a large enough effect; inconclusive = small, poorly fitted or top-dose-only effect, or another doubt; inactive = no such curve, though single readings can be large; an effect the other way counts as inactive or inconclusive.
What follows are compounds tested against Aldehyde dehydrogenase, mitochondrial (Homo sapiens) (UniProt P05091) (assay: qHTS for Inhibitors of the Aldehyde Dehydrogenase Family (ALDH2) Primary screen (AID 2061308; note: nearly all actives have a fitted effect of over 55% in size)). Settings: ALDH2 enzyme inhibition qHTS, 1536-well; series mostly up to 56 µM.
Work on `CCN(CC)CCCC(C)Nc1ccnc2cc(Cl)ccc12` (stereo not given) yielded an activity change, negative = inhibition of 0.897% [at 11.2 µM]. With `Cc1ccc(-c2cc(C(F)(F)F)nn2-c2ccc(S(N)(=O)=O)cc2)cc1` the Potency was “inactive”. For `CC(C)c1c(C(=O)Nc2ccccc2)c(-c2ccccc2)c(-c2ccc(F)cc2)n1CC[C@@H](O)C[C@@H](O)CC(=O)O`, the Potency was “inactive”. For `CC(=O)O[C@]1(C(C)=O)CC[C@H]2[C@@H]3C=C(Cl)C4=CC(=O)[C@@H]5C[C@@H]5[C@]4(C)[C@H]3CC[C@@]21C`, the Potency was “inactive”. For `Clc1ccc2c(c1)C(N1CCNCC1)=Nc1ccccc1O2`, the Potency was “inactive”.

Each compound was assayed against Retinaldehyde dehydrogenase 3 (Homo sapiens) (UniProt P47895) (assay: qHTS for Inhibitors of the Aldehyde Dehydrogenase Family (ALDH1A3) Confirmatory screens (AID 2061311; note: nearly all actives have a fitted effect of over 60% in size; note: potency is the fitted concentration of half-maximal effect)). Settings: ALDH inhibition qHTS; series mostly up to 46 µM.
`O=C1CCc2cc(OCCCCc3nnnn3C3CCCCC3)ccc2N1` was tested, and the Potency was 0.631 µM (active). With `Cc1ccc(S(=O)(=O)NC(=O)NN2CCCCCC2)cc1` the Potency was “inactive”. For `CC(C)(C)OC(=O)N1CCN(c2ccc(NCc3ccc(-c4ccc(C#N)cc4)o3)cn2)CC1`, the Potency was 7.08 µM (active). For `CC(C)(C)OC(=O)N1CCC(c2ccc(NCc3ccc(-c4ccc(C#N)cc4)o3)cc2)CC1`, the Potency was 3.16 µM (active). For `CCCCCCN(CCCCCC)C(=O)Cc1c(-c2ccc(F)cc2)[nH]c2ccccc12`, the Potency was “inactive”. With `O=C(O)CN(CCOCCOCCN(CC(=O)O)CC(=O)O)CC(=O)O` the Potency was “inactive”. `O=C(O)/C=C/c1ccc(O)c(O)c1` was tested, and the Potency was “inactive”. `CC(C)(C)OC(=O)N1CCN(c2cnc(NCc3ccc(-c4ccc(C#N)cc4)o3)nc2)CC1` was tested, and the Potency was 15.8 µM (active). In the case of `CC(C)(C)OC(=O)N1CCN(c2cnc(NCc3ccc(-c4ccc(C#N)cc4)o3)cn2)CC1`, the Potency is reported as 11.3 µM (active). For `CCC(NC(C)C)C(O)c1ccc(O)c(O)c1` (stereo not given), the Potency was “inactive”.
